Reference: PubChem BioAssay (EPA / NIEHS)
“And” between values parts separate entries of the source, which are not always exact repeats. Equal entries are not always repeated. Results filed as inconclusive are left out. The source holds several records for some structures; these can differ, active in one and inactive in another. The source made the active and inactive calls. How the source made its calls: active means hit-call score of the fitted dose curve at least 0.9, where 1 is the maximum; inconclusive means response in the unintended direction; inactive means score below 0.9.

target: Cellular tumor antigen p53 (Homo sapiens) (UniProt P04637); assay: TOX21_p53_BLA_p4_ratio: Tox21 HCT-116 p53 Agonism Beta-lactamase Assay, Ratio, Phase 4 (AID 2283601)
Sequence (P04637 whole entry, looked up, the tested form may be a part): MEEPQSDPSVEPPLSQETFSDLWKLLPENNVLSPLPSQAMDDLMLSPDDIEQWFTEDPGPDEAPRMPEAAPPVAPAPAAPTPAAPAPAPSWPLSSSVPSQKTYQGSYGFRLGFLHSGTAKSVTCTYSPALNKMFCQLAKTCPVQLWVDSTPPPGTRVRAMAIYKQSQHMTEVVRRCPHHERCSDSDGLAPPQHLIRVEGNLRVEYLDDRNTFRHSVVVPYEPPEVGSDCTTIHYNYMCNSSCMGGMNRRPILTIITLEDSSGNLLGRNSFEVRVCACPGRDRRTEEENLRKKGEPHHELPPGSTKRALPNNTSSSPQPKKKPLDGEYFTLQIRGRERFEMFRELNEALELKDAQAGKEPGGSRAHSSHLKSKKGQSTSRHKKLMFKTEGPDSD
Excerpt: TOX21_p53_BLA_p4 is a cell-based, single-readout assay that uses HCT116, a human intestinal cell line, […] in a 1536-well plate.TOX21_p53_BLA_p4_ratio is an assay readout measuring reporter gene via receptor activity and designed using inducible reporter (beta lactamase induction) detected with GAL4 b-lactamase reporter gene. The signal is derived from the ratio of cleaved (ch2) to uncleaved (ch1)reporter gene substrate used as the measure of target activity.Data from the assay component TOX21_p53_BLA_p4_ratio was analyzed into 1 assay endpoint. This assay endpoint, TOX21_p53_BLA_p4_ratio, was analyzed in the positive analysis fitting direction relative to DMSO as the negative control and baseline of activity. Using a type of inducible reporter, gain-of-signal activity can be used to understand changes in the reporter gene as they relate to the gene TP53. Furthermore, this assay endpoint can be referred to as a primary readout, because this assay has produced multiple assay endpoints where this ratio serves a reporter gene function to understand target activity. To generalize the intended target to other relatable targets, this assay endpoint is annotated to the DNA binding intended target family, where the subfamily is tumor suppressor.
Thawing Method: Place 14 mL of pre-warmed thaw medium into a 15 mL of conical tub. Remove the vial of cells to be thawed from liquid nitrogen and thaw rapidly by placing at 37C in a water bath with gentle agitation for 1-2 minutes. Decontaminate the vial by wiping with 70% ethanol before opening in a biological safety cabinet. Transfer the vial contents drop-wise into 14 mL of thaw medium in a sterile 15-mL conical tub. Centrifuge cells at 900 rpm for 4 minutes and resuspend in thaw medium. Transfer contents to the T75 tissue culture flask containing Thaw Medium and place flask in a humidified 37C/5% CO2 incubator. Switch to growth medium at first passage.Propagation Method: Aspirate medium, rinse once in DPBS, add 0.25% Trypsin/EDTA and swirl to coat the cell evenly. Add an equal volume of Growth Medium to inactivate Trypsin after 2-3 minutes incubation at 37C. Centrifuge cells at 900 rpm for 4 minutes and resuspend in growth medium. Cell should be passage or fed at least twice a week.Assay Protocol: Harvest cells from culture in growth medium and resuspend in assay medium. 2.2 Dispense 4000 cells/5 uL/well into 1536-well black/clear bottom plates using a Multidrop dispenser. After the cells were incubated at 37C for 5 hours, 23 nL of compounds dissolved in DMSO were transferred to the assay plate by a PinTool resulting in a 217-fold dilution. Incubate the plates for 16 hours at 37C, 5% CO2. Add 1 uL of 6X LiveBLAzer FRET B/G (CCF4-AM) Substrate Mixture to each well using a BioRAPTR dispenser and incubate the plates at room temperature for 2 hours. Measure fluorescence intensity at 460 and 530 nm emission and 405 nm excitation by an Envision detector. Data is expressed as the ratio of 460nm/530nm emissions. Add 4 uL of Cell-titer Glo to each well using BioRAPTR and incubate the plates at room temperature for 2 hours. Measure fluorescence intensity by a VewLux plate reader.

SMILES | outcome | AC50
Cc1occc1S | inactive | –
O=CC=C(c1ccccc1)c1ccccc1 | inactive | –
O=C(O)CONC(=O)c1ccccc1 | inactive | –
Cc1oc(C)c(C(=O)Nc2ccccc2)c1C | inactive | –
N#CC(c1ccc(Cl)cc1)c1c(Cl)cc(-n2ncc(=O)[nH]c2=O)cc1Cl (stereo unspecified) | – | 22.1 µM (active)
COC(=O)[C@H]1[C@H]2C[C@@H]3c4[nH]c5ccccc5c4CCN3C[C@H]2C[C@@H](OC(=O)c2cc(OC)c(OC)c(OC)c2)[C@@H]1OC | inactive | 15.7 µM (active)
O=C(O)CCCc1ccccc1 | inactive | –
C1CCC(C(CC2CCCCN2)C2CCCCC2)CC1 (stereo unspecified) | – | 20.5 µM (active)
C[N+](C)(C)CCOC(N)=O | inactive | –
CN(C)CCCCl | inactive | –
COC(=O)/C=C\C(=O)OC | inactive | –
CSc1ccc2c(c1)N(CCC1CCCCN1C)c1ccccc1S2 (stereo unspecified) | – | 43.4 µM (active) and 82.3 µM (active)
CC(C)(C)S | inactive | –
CC1=CCCC(C)(C)C12CCC(C)O2 (stereo unspecified) | inactive | –
CC(C)(C)NCC(O)c1cc(O)cc(O)c1 (stereo unspecified) | inactive | –
Cc1ccc([N+](=O)[O-])c(N)c1 | inactive | –
NO | inactive | –
COc1cc(C)nc(-n2nc(C)cc2OC)n1 | inactive | –
O[C@@H]([C@H](O)[C@H](O)CBr)[C@H](O)CBr | inactive | –
CC(NNC(=O)c1ccccc1)c1ccccc1 (stereo unspecified) | inactive | –

SMILES | outcome | AC50
CN(C/C=C/C#CC(C)(C)C)Cc1cccc2ccccc12 | inactive | –
NCCNCCNCCN | inactive | –
CCOc1nc2cccc(C(=O)O)c2n1Cc1ccc(-c2ccccc2-c2nn[nH]n2)cc1 | inactive | –
CCCCCCCCS | inactive | –
NCCCC[C@H](NC(=O)[C@@H]1CCCN1C(=O)[C@@H]1CSSC[C@H](N)C(=O)N[C@@H](Cc2ccccc2)C(=O)N[C@@H](Cc2ccccc2)C(=O)N[C@@H](CCC(N)=O)C(=O)N[C@@H](CC(N)=O)C(=O)N1)C(=O)NCC(N)=O | inactive | –
CCn1cc(C(=O)O)c(=O)c2cc3c(cc21)OCO3 | inactive | –
NC(N)=NC(=O)Cc1c(Cl)cccc1Cl | inactive | –
CC(=O)O[C@H]1C(=O)[C@@]2(C)[C@H]([C@H](OC(=O)c3ccccc3)[C@]3(O)C[C@H](OC(=O)[C@H](O)[C@@H](NC(=O)c4ccccc4)c4ccccc4)C(C)=C1C3(C)C)[C@]1(OC(C)=O)CO[C@@H]1C[C@@H]2O | – | 0.00702 µM (active)
C#C[C@]1(O)CC[C@H]2[C@@H]3CCc4cc(OC5CCCC5)ccc4[C@H]3CC[C@@]21C | inactive | –
NS(=O)(=O)c1cc2c(cc1Cl)NC(C1CC3C=CC1C3)NS2(=O)=O (stereo unspecified) | inactive | –
C[N+]1([O-])CCOCC1 | inactive | –
CCCCCCC/C=C/C=O | inactive | –
c1cc(N(CC2CO2)CC2CO2)ccc1Cc1ccc(N(CC2CO2)CC2CO2)cc1 (stereo unspecified) | – | 33.1 µM (active)
C=C1/C(=C\C=C2/CCC[C@]3(C)[C@@H]([C@H](C)CCCC(C)(C)O)CC[C@@H]23)C[C@@H](O)C[C@@H]1O | – | 26.1 µM (active)
CC(NCCC(c1ccccc1)c1ccccc1)c1ccccc1 (stereo unspecified) | – | 39.4 µM (active)
O=C(OCCO)c1ccccc1O | inactive | –
C[N+]1(C)CCCC(OC(=O)C(O)(c2ccccc2)c2ccccc2)C1 (stereo unspecified) | inactive | –
O=Cc1ccc([N+](=O)[O-])cc1 | inactive | –
Oc1ccc(OCc2ccccc2)cc1 | inactive | 9.05 µM (active)
